From PubChem BioAssay
CBX7 inh: CBX7 inhibition, primary AlphaScreen | 66,000 compounds, 1.1% hits | O95931 | AlphaScreen His6-CBX7 / biotin-H3K27me3 peptide binding; active compounds read low | AID 1224903 | normalised signal (fraction of DMSO) (test concentration not listed); in the data active means normalised signal below about 0.5
Target sequence (O95931 whole entry, looked up): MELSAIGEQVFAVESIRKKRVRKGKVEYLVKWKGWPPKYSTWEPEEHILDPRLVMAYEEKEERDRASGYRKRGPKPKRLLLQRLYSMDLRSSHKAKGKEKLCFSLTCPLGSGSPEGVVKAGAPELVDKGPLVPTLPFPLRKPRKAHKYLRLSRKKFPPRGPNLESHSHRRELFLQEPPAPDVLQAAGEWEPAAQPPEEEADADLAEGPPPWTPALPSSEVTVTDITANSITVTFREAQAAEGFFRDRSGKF
Hits are given with their value; n = inactive; ! = not confirmed by another sample. Many of the other results were omitted from the sample, so hits are more common in it than they were.

SMILES	CBX7 inh
COc1cc(S(=O)(=O)NCCc2c(C)[nH]c3ccc(C)cc23)c(C)cc1C	0.346
COc1ccc(CNc2ccc3c(c2)ncn3-c2ccc(C)cc2)cc1	0.27
COc1ccc(CNC(=O)c2ccc(CNS(=O)(=O)c3ccccc3)cc2)cc1	n
CCSc1nnc(-c2ccc(C)c(S(=O)(=O)NCc3cccnc3)c2)c2ccccc12	n
Cc1ccc(NC(=O)c2ccccc2O)nc1	n
O=C(O)c1ccc2[nH]c(=O)c(Cc3cccc(Cl)c3)nc2c1	n
COc1ccc(/C=C/c2cc(C(F)(F)F)[nH]c(=O)n2)cc1OC	n
Cc1cc(=O)n2nc(N3CCCC(C(=O)NC4CCCCCC4)C3)sc2n1 (stereo not given)	n
CCC(C)NC(=O)c1cc(-c2ccc(OC)cc2)nc2ccc(C(C)C)cc12 (stereo not given)	n
COc1cc(OC)c(NC2c3ccccc3C(=O)N2Cc2ccccc2)cc1Cl (stereo not given)	n
COc1ccc(OC)c(NC(=O)CSc2nccn2-c2ccccc2)c1	n
Cc1cccc(C)c1Nc1c(-c2ccccn2)nc2ccc(Cl)cn12	n
COc1ccc(CNc2cc(C)nc3c(-c4ccc(OC)c(OC)c4)c(C)nn23)cc1	n
CCCCOc1ccc(C(O)(CCC)CCN2CCOCC2)cc1 (stereo not given)	n
CCOc1ccc(-c2cc(CCCC(=O)NCc3ccc4c(c3)OCO4)no2)cc1	n
c1ccc2c(-c3nc(C4CCCCC4)no3)cc(-c3ccncc3)nc2c1	0.49
Cc1c(C)n(CC(O)CN2CCCCCC2)c2ccccc12 (stereo not given)	n
Cc1c(C(=O)NCc2ccccc2)sc2nc(-c3ccc(F)cc3)cn12	n
CCCSc1oc(-c2ccc(F)cc2)nc1S(=O)(=O)c1ccc(C)cc1	n
Cc1ccc(NC(=O)c2nc(-c3ccc(C)cc3)oc2C)cc1	n
Cc1nnc(Nc2cccc(O)c2)c2ccccc12	n
O=C(NCCCn1ccnc1)C(=O)NCCc1ccccc1	n
Nc1ccc2nc(SCC(=O)Nc3ccc(F)cc3)sc2c1	n
CCCC(O)(c1ccc(F)cc1)C(CN1CCCCC1)c1ccccc1 (stereo not given)	n
COCc1nnc(NC(=O)c2ccc(S(=O)(=O)N3CCCCCC3)cc2)o1	0.0663
SMILES	CBX7 inh
CC(Sc1nnc(Cc2cccc3ccccc23)n1-c1ccccc1)C(=O)O (stereo not given)	n
COc1ccc(N2C(=O)c3ccc(C(=O)Nc4ccccc4C(=O)O)cc3C2=O)cc1	n
O=C(CCN1Cc2ccccc2C1)Nc1c2c(nc3c1CCC3)CCCC2	n
CCOC(=O)c1c(C)n(CCOc2ccccc2OC)c2ccc(O)cc12	n
Cc1ccc(-c2csc(NC(=O)c3ccc(S(=O)(=O)N(C)c4ccccc4)cc3)n2)cc1	n
COc1ccc(NC(CNS(=O)(=O)c2ccccc2)c2ccccc2)cc1 (stereo not given)	0.29
O=C(NCCCn1ccnc1)c1ccc(C#Cc2ccccc2)cc1	0.105
Clc1ccccc1C1CC(c2cccs2)Nc2ncnn21 (stereo not given)	n
CC(C)Cc1ccc(-c2csc(Nc3ccc(F)cc3)n2)cc1	n
NC(=O)c1oc2ccccc2c1NC(=O)COc1ccc(Cl)cc1Cl	n
CCn1c2ccccc2c2cc(NC(=O)Cn3ncc4c3-c3cc(C)ccc3OC4)ccc21	n
CCOc1ccccc1Nc1nc(-c2c(C)nc3sccn23)cs1	n
O=C(Nc1ncn[nH]1)c1ccccc1O	0.169
Cn1c(SCC(=O)Nc2ccc(Cl)cc2)nnc1-c1c[nH]c2ccccc12	n
O=C(NCCCn1ccnc1)C(O)(c1ccccc1)c1ccccc1	n
CCn1cnc2cc(NCc3cccc(OC)c3)ccc21	n
Cc1ccccc1Nc1nc(-c2c(C)nc3ccccn23)cs1	n
CCOc1ccc(Nc2nc(-c3ccc(Cl)cc3)nc3ccccc23)cc1	n
O=c1c2ccccc2c2ccccc2c(=O)n1-c1ccc(-c2nc3ccccc3o2)cc1	n
Cc1cc(N2CCC(C(=O)N3CC(C)CC(C)C3)CC2)n2nc(C)c(-c3ccc(Cl)cc3)c2n1 (stereo not given)	n
O=C(CN1C(=O)CSc2ccccc21)NCCCN1CCOCC1	n
CCc1nnc(NC(=O)c2ccc(S(=O)(=O)N(C)Cc3ccccc3)cc2)o1	0.43
Cc1ccc2c(c1)c1c(n2CC(O)CN2CCCCC2C)CCCC1 (stereo not given)	n
Cc1ccc2[nH]c3c(c2c1)CCCC3Nc1ccccc1 (stereo not given)	n
Clc1ccc(CNc2ccc3nncn3n2)cc1	n
SMILES	CBX7 inh
Cc1ccc2nc(-c3cccnc3)c(Nc3ccccc3)n2c1	n
NC(=O)C1CCN(CC(=O)Nc2c3c(nc4ccccc24)CCC3)CC1	n
Cc1c(Cl)cccc1Nc1nc(-c2cccnc2)cs1	n
Cc1ccc(S(=O)(=O)N(C)c2cccc3cccnc23)cc1	n
Cc1nc(NCCc2ccc3c(c2)OCCO3)c2cc(-c3ccccc3)sc2n1	0.36
CCc1ccc2oc(-c3ccc(NC(=O)c4cc(OC)cc(OC)c4)cc3)nc2c1	n
COc1ccc(C(O)Cn2c(=N)n(CCCN(C)C)c3ccccc32)cc1 (stereo not given)	n
Cc1ccc(Nc2c(-c3ccc(N4CCOCC4)cc3)nc3ccccn23)cc1	n
COc1ccc(C(=O)c2cn(Cc3ccc(Cl)cc3)c3ccccc3c2=O)cc1	n
CCCCN(CC)S(=O)(=O)c1ccc(C(=O)Nc2ccc(-c3nc4ccccc4[nH]3)cc2)cc1	n
Cc1ccc(NC(=O)CCc2nc(-c3cccs3)no2)nc1	n
COc1cccc2c(S(=O)(=O)Nc3ccc(C(=O)O)cc3)ccnc12	0.12
O=C(Nc1nnc(-c2ccccc2)s1)c1ccc(S(=O)(=O)N2CCOCC2)cc1	n
Cc1ccccc1N1C(=O)c2ccccc2C1Nc1ccc(Br)cc1F (stereo not given)	n
COc1ccc(-c2csc(Nc3ccc4c(c3)OCO4)n2)cc1F	0.48!
COc1ccc(NC2c3ccccc3C(=O)N2c2ccc(Cl)cc2)cc1 (stereo not given)	0.42
O=C(CSc1nccn1-c1ccc(F)cc1)Nc1cccc(Cl)c1	n
COc1ccc(C(=O)CC2(O)C(=O)N(Cc3ccc(Cl)cc3)c3ccccc32)cc1 (stereo not given)	n
COCc1c(C(=O)O)nnn1-c1nonc1N	n
COc1ccccc1C(=O)Nc1c2c(nc3c1CCC3)CCCC2	n
CCCC(=O)NC(c1ccc(OC)c(OC)c1)c1cc(Cl)c2cccnc2c1O (stereo not given)	0.41
Cc1ccccc1CN1C(=O)C(O)(CC(=O)c2ccccc2)c2ccccc21 (stereo not given)	n
Cc1ccc(S(=O)(=O)Nc2ccccc2CNc2cccc3cccnc23)cc1	n
CC(=O)Nc1ccc(N2C(=O)CC(NCCN3CCOCC3)C2=O)cc1 (stereo not given)	n
COc1ccc(OCC(O)CN2CCCCCC2)cc1 (stereo not given)	n
SMILES	CBX7 inh
O=C(Nc1cccnc1)C1CCN(S(=O)(=O)c2cccc3cccnc23)CC1	n
COC(=O)c1cc2c(s1)CN(Cc1ccc(Cl)cc1)C2	n
CCCCn1cnc2cc(NCc3ccccc3Cl)ccc21	0.22
CCCN1CCN(CCCNC(=O)C2CCCN(c3nc4ccc(OCC)cc4s3)C2)CC1 (stereo not given)	n
Cc1cccc(OCCn2c(NC(=O)c3ccccc3Cl)nc3ccccc32)c1	0.34
CCC(C(=O)NCCCOC)n1ncc2ccccc21 (stereo not given)	n
CCc1ccc(C(=O)CC2(O)C(=O)N(Cc3ccccc3C)c3ccccc32)cc1 (stereo not given)	0.45
